This passage reports composite z-score and z-score results from PubChem BioAssay.

Test [1] is described as follows: binders of probe aFSTL3 on microarray, primary screen, stem cell growth factor project, biochemical, small-molecule microarray, fluorescence 635/667 (AID 1064).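 Also: measures binding of the biotinylated anti-FSTL3 antibody to printed compounds.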 The note with it: higher = more signal.
Test [2] can be described thus: binders from COS7 lysate, DM2A8 probe, primary screen, torsin A project, cell lysate, small-molecule microarray, fluorescence 635/667 (AID 1065). The settings on record: higher = more signal, COS7 lysate expressing mutant human TOR1A.
Test [3] in a line: binders of probe aFGF2 on microarray, primary screen, stem cell growth factor project, biochemical, small-molecule microarray, fluorescence 635/667 (AID 1067).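 Also: measures binding of biotinylated aFGF2 protein to printed compounds on slides; z-score merges feature fluorescence and signal-to-noise across triplicate slides.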 The note with it: higher = more signal.
A short description of test [4]: binders of probe aFGF10 on microarray, primary screen, stem cell growth factor project, biochemical, small-molecule microarray, fluorescence 635/667 (AID 1071).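 Also: score merges 667 nm spot intensity and signal to noise from triplicate slides.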 The settings on record: higher = more signal.
The target in test [5] is Neurogenic locus notch homolog protein 2 (Homo sapiens) (UniProt Q04721). The test is described as follows: Notch2 binders on small-molecule microarrays, primary screen, biochemical, small-molecule microarray, 635 nm fluorescence, stem cell growth factors (AID 1073). The note with it: Notch2 binding, higher = more signal.
Test [6] has as its target Pro-neuregulin-1, membrane-bound isoform (Homo sapiens) (UniProt Q02297). As to the kind of experiment: NRG1 binders on small-molecule microarrays, primary screen, psychiatric disease protein project, biochemical, small-molecule microarray, fluorescence 635/667 (AID 1075).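 Also: score combines 667 nm spot fluorescence with signal to noise.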 The note with it: NRG1 binding, 635 nm fluorescence, higher = more signal.
The subject of test [7] is Neuregulin-1 EGF-like domain. As to the kind of experiment: binders of neuregulin-1 EGF-like domain, primary screen, biochemical, small-molecule microarray, 635 nm fluorescence (AID 1081).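 Also: binding of the protein to compounds printed on small-molecule microarray slides.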 The settings on record: small-molecule microarray binding, higher = more signal.
A short description of test [8]: FRG1 promoter luciferase signal modulators, primary screen, FRG1 inhibition for FSHD, cell-based, C2C12 myotubes, firefly/Renilla luciferase, luminescence (AID 1084). The note with it: higher = more signal, called active from +8 up or from −8 down.
The nature of test [9]: binders of probe aFST on microarray, primary screen, stem cell growth factor project, biochemical, small-molecule microarray, fluorescence 635/667 (AID 1086).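 Also: score merges 667 nm fluorescence with signal-to-noise of each printed compound spot.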 The settings on record: higher = more signal.
Test [10] in a line: binders of probe aHhip on microarray, primary screen, stem cell growth factor project, biochemical, small-molecule microarray, fluorescence 635/667 (AID 1087).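 Also: score merges spot fluorescence at 667nm with spot signal to noise ratio.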 The note with it: higher = more signal.

Active and inactive are the calls of the source.

Neurogenic locus notch homolog protein 2 (Homo sapiens), sequence (Q04721 whole entry, looked up, canonical isoform): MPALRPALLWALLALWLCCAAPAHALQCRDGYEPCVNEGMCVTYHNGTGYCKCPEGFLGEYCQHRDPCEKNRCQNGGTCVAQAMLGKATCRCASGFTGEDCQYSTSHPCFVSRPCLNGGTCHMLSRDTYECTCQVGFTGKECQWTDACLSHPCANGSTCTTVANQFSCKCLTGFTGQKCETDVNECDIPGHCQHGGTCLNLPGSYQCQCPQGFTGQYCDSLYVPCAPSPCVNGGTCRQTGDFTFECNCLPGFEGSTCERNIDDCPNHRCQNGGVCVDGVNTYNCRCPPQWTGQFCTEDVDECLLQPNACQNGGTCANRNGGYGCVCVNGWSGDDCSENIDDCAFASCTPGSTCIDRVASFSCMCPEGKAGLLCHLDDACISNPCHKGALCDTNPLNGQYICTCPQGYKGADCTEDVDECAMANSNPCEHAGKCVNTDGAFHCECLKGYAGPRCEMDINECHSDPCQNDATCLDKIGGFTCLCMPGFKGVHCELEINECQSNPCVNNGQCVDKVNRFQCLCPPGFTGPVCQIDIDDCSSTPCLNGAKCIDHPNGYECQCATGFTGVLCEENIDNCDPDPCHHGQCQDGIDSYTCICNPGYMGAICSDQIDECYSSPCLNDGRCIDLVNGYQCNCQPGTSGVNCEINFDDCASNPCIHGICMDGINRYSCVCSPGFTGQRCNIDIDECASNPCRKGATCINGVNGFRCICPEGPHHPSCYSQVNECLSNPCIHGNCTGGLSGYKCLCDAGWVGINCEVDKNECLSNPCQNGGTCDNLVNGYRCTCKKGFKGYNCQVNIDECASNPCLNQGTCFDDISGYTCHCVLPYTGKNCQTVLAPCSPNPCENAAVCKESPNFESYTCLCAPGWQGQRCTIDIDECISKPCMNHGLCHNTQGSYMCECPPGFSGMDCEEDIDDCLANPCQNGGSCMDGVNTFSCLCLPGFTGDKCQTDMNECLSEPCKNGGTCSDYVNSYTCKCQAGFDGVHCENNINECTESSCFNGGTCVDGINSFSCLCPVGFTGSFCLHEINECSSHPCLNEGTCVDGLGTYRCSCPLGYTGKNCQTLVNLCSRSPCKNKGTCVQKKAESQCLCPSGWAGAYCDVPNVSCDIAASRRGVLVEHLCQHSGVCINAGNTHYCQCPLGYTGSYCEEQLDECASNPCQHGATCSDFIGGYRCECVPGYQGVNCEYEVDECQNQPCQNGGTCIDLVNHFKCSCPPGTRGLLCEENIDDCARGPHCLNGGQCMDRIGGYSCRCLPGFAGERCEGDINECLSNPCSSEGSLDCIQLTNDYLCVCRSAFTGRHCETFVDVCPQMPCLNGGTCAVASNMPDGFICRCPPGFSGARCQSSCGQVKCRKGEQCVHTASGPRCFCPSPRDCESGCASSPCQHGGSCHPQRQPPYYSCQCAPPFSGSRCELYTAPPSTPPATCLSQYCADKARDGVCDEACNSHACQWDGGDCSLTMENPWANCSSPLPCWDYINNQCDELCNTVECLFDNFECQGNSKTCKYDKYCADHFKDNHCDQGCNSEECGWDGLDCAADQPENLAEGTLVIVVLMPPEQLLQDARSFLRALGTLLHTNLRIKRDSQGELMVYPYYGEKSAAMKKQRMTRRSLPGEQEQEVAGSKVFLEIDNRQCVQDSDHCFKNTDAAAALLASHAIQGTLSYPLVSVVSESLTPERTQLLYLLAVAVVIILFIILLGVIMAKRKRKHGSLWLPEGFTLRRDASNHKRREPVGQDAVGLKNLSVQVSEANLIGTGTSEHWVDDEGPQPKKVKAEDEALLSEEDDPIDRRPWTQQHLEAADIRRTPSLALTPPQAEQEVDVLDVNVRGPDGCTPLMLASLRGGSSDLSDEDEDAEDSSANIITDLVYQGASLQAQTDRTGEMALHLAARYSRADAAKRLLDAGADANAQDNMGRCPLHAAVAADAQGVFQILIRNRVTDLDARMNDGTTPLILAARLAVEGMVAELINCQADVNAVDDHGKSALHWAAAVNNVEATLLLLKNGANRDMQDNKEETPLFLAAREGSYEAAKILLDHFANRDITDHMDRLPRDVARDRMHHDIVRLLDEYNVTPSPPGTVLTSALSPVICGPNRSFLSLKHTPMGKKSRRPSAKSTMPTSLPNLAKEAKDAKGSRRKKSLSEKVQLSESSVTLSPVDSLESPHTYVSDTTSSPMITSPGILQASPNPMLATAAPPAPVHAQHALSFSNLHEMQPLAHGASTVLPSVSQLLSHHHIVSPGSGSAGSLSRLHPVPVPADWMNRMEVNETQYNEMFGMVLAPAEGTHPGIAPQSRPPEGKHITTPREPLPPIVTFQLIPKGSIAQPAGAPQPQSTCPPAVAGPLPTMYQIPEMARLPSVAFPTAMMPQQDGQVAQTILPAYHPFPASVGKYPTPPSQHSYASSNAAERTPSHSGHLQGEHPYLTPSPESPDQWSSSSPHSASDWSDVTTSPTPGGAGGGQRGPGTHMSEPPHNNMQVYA
Pro-neuregulin-1, membrane-bound isoform (Homo sapiens), sequence (Q02297 whole entry, looked up, the tested form may be a part, canonical isoform): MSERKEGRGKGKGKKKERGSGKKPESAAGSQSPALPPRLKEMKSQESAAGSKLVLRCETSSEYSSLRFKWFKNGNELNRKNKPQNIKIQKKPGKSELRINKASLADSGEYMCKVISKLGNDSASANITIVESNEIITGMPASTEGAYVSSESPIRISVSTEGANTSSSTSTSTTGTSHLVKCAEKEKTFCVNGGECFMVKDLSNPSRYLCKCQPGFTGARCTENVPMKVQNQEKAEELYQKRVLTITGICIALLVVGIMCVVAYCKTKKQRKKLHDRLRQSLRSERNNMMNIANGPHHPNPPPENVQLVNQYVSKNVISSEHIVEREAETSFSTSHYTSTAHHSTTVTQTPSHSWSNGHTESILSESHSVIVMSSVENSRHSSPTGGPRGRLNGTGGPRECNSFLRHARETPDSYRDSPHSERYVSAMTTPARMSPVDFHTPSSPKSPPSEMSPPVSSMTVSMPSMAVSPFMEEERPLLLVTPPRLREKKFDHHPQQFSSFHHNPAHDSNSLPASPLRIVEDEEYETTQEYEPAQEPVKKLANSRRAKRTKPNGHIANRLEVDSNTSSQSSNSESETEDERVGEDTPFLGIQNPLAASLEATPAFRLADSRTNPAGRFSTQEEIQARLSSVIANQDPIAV

As for `CCOC(=O)C[C@H]1[C@H](OC(=O)c2cc3ccccc3oc2=O)[C@@H](NC(=O)c2ccccc2)c2cc(OCCCO)ccc2N1C(=O)c1ccccc1`, the composite z-score in [1] is -0.319; in test [2], 0.524; in [3] it was -0.105; in test [4] it was 0.462; in test [5], 1.17; in test [6], 0.0287. Moreover, the composite z-score was 0.819 in test [7], 0.349 in test [9] and -0.199 in test [10]. The z-score in test [8] is 1.57 (inactive).

`COc1ccc([Si](C)(C)[C@@H]2[C@@H](CCO)O[C@]3(C(=O)N(Cc4cccc(NC(=O)[C@H](C)O)c4)c4ccccc43)[C@H]2C)cc1`: the composite z-score was -0.328 in [1]; 0.263 in [2]; -0.053 in [3]; 1.23 in [4]; 0.487 in [5]; 1.07 in test [6]. Moreover, the figures for the composite z-score in test [7], in test [9] and in test [10] were 1.14, 0.146 and -0.249, respectively. Besides, the z-score in test [8] is -3.53 (inactive).

For the compound `CCOC(=O)C[C@H]1[C@H](OC(=O)c2ccccc2-c2ccccc2)[C@@H](NC(=O)c2ccc3ccccc3c2)c2cc(OCCCO)ccc2N1C(=O)c1ccccc1`, the composite z-score in test [1] is -0.421; in test [2] it was 0.483; in test [3], -0.0277; in test [4] it was 1.03; in test [5], 0.299; in [6] it was 0.12. In addition, the composite z-score in test [7] was found to be 0.965; in test [9], 0.0603; in test [10], 0.0373. In [8], the z-score is -0.201 (inactive).

For the compound `C=C(/C(=C/C[C@H](OC(=O)c1ccncc1)c1ccc(CO)o1)c1cnc2ccccc2c1)C(C)C`, the composite z-score in test [1] was -0.418; in test [2] it was 0.0906; in test [3] it was -0.0325; in test [4], 1.21; in [5] it was 1.44; in test [6] it was 0.519. Further, the composite z-score in [7] is 1.17; in test [9], 0.106; in test [10], 0.0373. Besides, the z-score in [8] is 0.368 (inactive).

For `COC(=O)C/C=C/C[C@]1(O)C(=O)N(C)c2ccccc21`, the composite z-score in test [1] was -0.408; in [2], 0.598; in test [3], -0.148; in test [4], -0.294; in [5], 0.223; in test [6], -0.419. Moreover, the composite z-score is 0.797 in test [7], 0.164 in test [9] and -0.0708 in [10]. Also, the z-score in [8] is -1.59 (inactive).

As to `COCC(=C=CC[C@H](O)c1ccc(OCCO)cc1)CCO`, the composite z-score in [1] is -0.144; in test [2], 1.12; in [3] it was -0.161; in test [4], 0.592; in [5], 0.124; in [6], 1.64. Also, the composite z-score in test [7] is 1.42; in test [9], 0.0418; in [10], -0.0618. In addition, the z-score in [8] was 0.461 (inactive).

Consider `NCCCCCNC(=O)[C@@H]1C[C@@H]2C(=O)N[C@@H](CCCCN)C(=O)N2[C@@H]1c1ccc(O)cc1`, for which the composite z-score is 0.266 in test [1]; 0.726 in [2]; -0.0213 in test [3]; 0.491 in test [4]; 1.39 in test [5]; 2.02 in test [6]. In addition, the composite z-score was determined as 1.29 in test [7], 0.865 in [9] and 0.23 in test [10]. Further, the z-score in test [8] is 1.08 (inactive).

Regarding `COC(=O)[C@@]1(Cc2ccc(OC)cc2)[C@H]2c3cc(C(=O)N4CCCC4)n(CCc4c[nH]c5ccc(OC)cc45)c3C[C@H]2CN1C(=O)c1ccccc1`, the composite z-score in test [1] stood at 1.49; in test [2], 1.14; in test [3] it was 0.204; in test [4] it was 0.686; in test [5], 1.74; in [6] it was 0.898. Also, the values for the composite z-score in test [7], in test [9] and in [10] were 1.16, 1.55 and -0.161, respectively. Further, the z-score in [8] is 0.49 (inactive).

As to `CS(=O)(=O)CCOC(=O)C1=CC(c2ccc(CO)cc2)=CC(C2CC2)N(Cc2sc3ccccc3c2Cl)C=C1C(=O)OCCS(C)(=O)=O` (stereo not given), the composite z-score in test [1] is -0.0385; in test [2], 0.569; in test [3] it was -0.0746; in [4] it was 0.165; in test [5], 0.87; in test [6] it was 1.77. Further, the values for the composite z-score in test [7], in test [9] and in [10] were 0.962, 0.223 and 0.316, respectively. Also, the z-score in test [8] is -1.06 (inactive).

On to `CCOC(=O)C[C@H]1[C@H](OC(=O)Cc2ccc3c(c2)OCO3)[C@@H](NC(=O)c2ccc3ccccc3n2)c2cc(OCCCO)ccc2N1C(=O)c1ccccc1`, for which the composite z-score in test [1] was -0.0059; in test [2], 0.111; in test [3], 0.051; in [4], 0.202; in test [5] it was 0.64; in test [6] it was 0.405. The figures for the composite z-score in test [7], in test [9] and in test [10] were -0.111, 0.23 and -0.069, respectively. Also, the z-score in test [8] was 1.15 (inactive).

Turning to `Cc1ccc(S[C@]2(C(=O)NCC(F)(F)F)CC(=O)N(Cc3cc(C(F)(F)F)cc(C(F)(F)F)c3)[C@@H]2c2ccc(CO)cc2I)cc1`, the composite z-score is 0.225 in [1]; 1.52 in [2]; -0.128 in [3]; -0.41 in test [4]; -1.14 in [5]; 0.848 in test [6]. Moreover, the results for the composite z-score in test [7], in test [9] and in test [10] were 0.434, -0.666 and -0.409, respectively. For the same compound, the z-score in test [8] is -0.326 (inactive).

For the compound `OCCCC1=CC(c2ccc(CN3CCCC3)cc2)N(Cc2cc3c(cc2Br)OCO3)CC1` (stereo not given), the composite z-score was 0.492 in [1]; 0.52 in test [2]; -0.135 in test [3]; -0.373 in [4]; -0.108 in test [5]; -0.384 in [6]. Further, the composite z-score was 0.748 in test [7], 0.47 in test [9] and -0.0237 in [10]. Moreover, the z-score in [8] is -0.0594 (inactive).

As for `C[N+](C)(C)CCCC[C@@H]1NC(=O)[C@@H]2C[C@H](C(=O)NCCCCCCN)[C@H](c3cccc(OCCO)c3)N2C1=O`, the composite z-score was determined as 2.69 in [1]; 2.09 in test [2]; 0.239 in [3]; 0.494 in test [4]; 0.731 in test [5]; 2.31 in [6]. The figures for the composite z-score in test [7], in test [9] and in [10] were 1.38, 2.1 and 1.05, respectively. The z-score in test [8] is -0.155 (inactive).

For the compound `CC(C)N1C(=O)C[C@@](C(=O)NC2CC2)(c2ccc([N+](=O)[O-])cc2)[C@H]1c1ccc(CO)cc1`, the composite z-score in [1] is 0.632; in [2], 0.387; in test [3], -0.111; in [4] it was 0.173; in test [5], -0.551; in [6], 1.75. The composite z-score in [7] is 1.35; in test [9], -0.551; in [10], -0.0994. In addition, the z-score in test [8] is 0.74 (inactive).

`CC[C@@H]1C=C(C(=O)O)[C@H](c2ccc(C#N)cc2)N1S(=O)(=O)c1ccc(C)cc1`: the composite z-score worked out at 0.6 in test [1]; 2.35 in test [2]; 0.0865 in [3]; 1.09 in [4]; 0.905 in test [5]; 1.25 in test [6]. The composite z-score was 1.3 in [7], 0.145 in test [9] and -0.134 in test [10]. Besides, the z-score in test [8] was 0.281 (inactive).

As to `COCCOC(=O)N1C(=O)[C@@]2(c3cc(C#CC4=CCCCC4)ccc31)[C@H](c1ccccc1OCCO)N1[C@H](c3ccccc3)[C@H](c3ccccc3)OC(=O)[C@H]1[C@@H]2C(=O)NC[C@H](O)c1ccccc1`, the composite z-score is -0.223 in test [1]; 0.123 in [2]; -0.0817 in test [3]; 0.345 in test [4]; 1.07 in [5]; 0.298 in test [6]. Besides, the composite z-score in test [7] was 1.23; in test [9] it was 0.635; in [10] it was 0.115. The z-score in test [8] was 0.204 (inactive).

Consider `[N-]=[N+]=Nc1ccccc1[C@@H]1OC(c2ccc(OCCCO)cc2)=N[C@]1(Cc1ccccc1)C(=O)N1CCCCC1`, for which the composite z-score in [1] turned out to be 0.0153; in test [2], 1; in test [3] it was 0.122; in [4] it was 0.9; in [5], 1.39; in test [6], 1.37. Further, the composite z-score in [7] was 1.28; in [9] it was 1.46; in test [10], 0.249. Moreover, the z-score in test [8] is -2.33 (inactive).

Consider `[N-]=[N+]=Nc1ccccc1[C@H]1OC(c2ccc(OCCCO)cc2)=N[C@@]1(Cc1ccccc1)C(=O)NCCN1CCOCC1`, for which the composite z-score in test [1] worked out at 0.701; in [2] it was 0.584; in test [3], 0.178; in test [4], 1.19; in test [5], 1.65; in test [6], 1.96. Besides, the composite z-score in [7] is 1.39; in test [9], 1.66; in test [10], -0.106. Besides, the z-score in test [8] is 0.0219 (inactive).

With `COc1ccc(C#Cc2ccc3c(c2)[C@]2(C(=O)N3)[C@H](c3ccc(OCCO)cc3)N3[C@H](c4ccccc4)[C@H](c4ccccc4)OC(=O)[C@H]3[C@@H]2C(=O)NC[C@H](O)c2ccccc2)cc1`, the composite z-score is -0.338 in test [1]; 0.411 in [2]; -0.0276 in [3]; 0.422 in [4]; 1.16 in [5]; 1.55 in test [6]. Also, the composite z-score in test [7] was 1.13; in [9], 0.547; in [10], -0.236. In addition, the z-score in [8] was -0.164 (inactive).

As to `C=C(COC)/C(=C/C[C@H](OC(=O)c1ccncc1)c1ccccc1OCCO)c1cc(C(=O)OC)ccc1OC`, the composite z-score was -0.457 in test [1]; 0.562 in test [2]; -0.167 in [3]; 0.67 in test [4]; 0.302 in test [5]; 1.16 in test [6]. Moreover, the values for the composite z-score in test [7], in test [9] and in test [10] were 0.869, 0.431 and -0.442, respectively. The z-score in test [8] was -0.872 (inactive).

With `CCCCCCc1nc(Cc2cc(OC)c(OC)c(OC)c2)cc2c1[Si](C(C)C)(C(C)C)OC2`, the composite z-score in [1] was -0.288; in test [2], -0.117; in [3], -0.0909; in [4] it was 0.0277; in [5], -0.196; in [6], -0.184. For the same compound, the composite z-score was -0.434 in test [7], -0.0763 in [9] and -0.0427 in test [10]. The z-score in [8] is 1.06 (inactive).
